The text below walks through data of PubChem BioAssay.

Active and inactive are the calls of the source.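 How the source made its calls, unless noted: active means inhibition at or above 50% at 10 µM; inactive means inhibition below 50%.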

Assay [1] in a line: inhibitors of TNFa-induced NFkB p65 translocation, primary screen, imaging, HUVEC, MLSMR starter and 10KST1 sets (AID 438;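 active means inhibition above 20% together with a positive visual image hit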;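 further: compound added about 3h40 before a 20 min TNFalpha stimulation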;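 on inhibition: signal is the nuclear over cytoplasmic p65 intensity ratio per well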). The settings on record: HUVEC TNFa-induced p65 nuclear translocation; cell count: measured here: nuclei count (cytotoxicity indicator), at 2.08 µM; inhibition: at 2 µM, stronger effect = higher value, 0% TNFa-plus-vehicle, 100% no-TNFa wells.
A short description of assay [2]: inhibitors of mutant huntingtin aggregation, primary screen, imaging, exon1htt(103Q)mCFP cells, high-content imaging (AID 483;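 active means visual image review flags a hit and inhibition of aggregation exceeds 20%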;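 further: compound exposure lasted 3 days before fixation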;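 on nuclei count: percent of the per-plate median nuclei count of sample wells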). The conditions noted are these: exon1htt(103Q)mCFP cell line, aggregate imaging, at 2 µM; inhibition of aggregation: stronger effect = higher value; nuclei count: measured here: cell count, toxicity.
Assay [3] can be described thus: inhibitors of E-selectin induction by TNFa, primary screen, imaging, HUVEC, immunofluorescence, MLSMR starter and 10KST1 sets (AID 487;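 active means visually confirmed hit in the image check and inhibition above 20%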;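 on inhibition: signal is fraction of cell area covered by stained E-selectin grains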;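 on nuclei count: 100% = median nuclei count of all wells on the same plate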). The conditions noted are these: HUVEC TNFalpha-induced E-selectin immunofluorescence imaging, at 2 µM; inhibition: stronger effect = higher value; nuclei count: measured here: cell number, toxicity.
Assay [4] deals with Voltage-gated potassium channel subunit beta-2 (Rattus norvegicus) (UniProt P62483). Kind of assay: KvBeta enzyme negative modulators, primary screen, biochemical, NADPH fluorescence (AID 622;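 active means fluorescence slope higher than the sample average by over 3 SD, cut at about -0.22 in these data, passing the limit was not always enough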;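 further: slope of raw intensity against log time taken from 70 to 1610 s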). The conditions noted are these: recombinant KvBeta, 4-cyanobenzaldehyde reduction, at 10 µM, stronger effect = higher value.
For assay [5] the target is unchanged. Kind of assay: KvBeta positive modulators, primary screen, biochemical, NADPH fluorescence (AID 623;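 active means NADPH fluorescence slope more negative than the mean of all samples by about 3 SD, 99.7% confidence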;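 further: fluorescence intensity change per second fitted from 20 to 320 s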). The settings on record: Recombinant KvBeta, NADPH fluorescence decrease slope, 10 min; at 10 µM; stronger effect = lower value.
In assay [6] the target is Alpha-2C adrenergic receptor (Homo sapiens) (UniProt P18825). Description: modulators of alpha2C/GIRK thallium flux, primary screen, cell-based, HEK293 alpha2C/GIRK1/2 (AID 624;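 active means fluorescence slope after compound addition differing from the mean of all screened samples at 99.7% confidence, in either direction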;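 further: slope of fluorescence ratio to pre-addition baseline per second over 15 to 24 s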). The conditions noted are these: thallium flux BTC fluorescence, at 10 µM, actives lie on both sides.
Assay [7] can be described thus: inhibitors of Sendai virus-induced IRF3 signaling, primary screen, TLR/RLR signaling modifier project, cell-based, Sendai virus stimulus, luciferase, 10K MLSCN set (AID 602276).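 Further: firefly luciferase from ISG56 promoter only with Renilla not read in this screen; 0% = Sendai virus plus DMSO and 100% = medium plus DMSO without virus.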 The conditions noted are these: HEK293 RL24 IRF3 luciferase reporter, at 10 µM, stronger effect = higher value.
Assay [8] in a line: inhibitors of poly I:C-induced TLR3 signaling, primary screen, cell-based, poly I:C stimulus, luciferase, 10K MLSCN set (AID 602277;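 active means inhibition of the reporter signal at or above 50%; inactive means inhibition below 50%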). The settings on record: HEK293-TLR3 RL24 IRF3 luciferase reporter, at 10 µM, stronger effect = higher value. Background: A reporter such as luciferase makes a cellular process visible.

Chain of Voltage-gated potassium channel subunit beta-2 (Rattus norvegicus) (P62483 whole entry, looked up): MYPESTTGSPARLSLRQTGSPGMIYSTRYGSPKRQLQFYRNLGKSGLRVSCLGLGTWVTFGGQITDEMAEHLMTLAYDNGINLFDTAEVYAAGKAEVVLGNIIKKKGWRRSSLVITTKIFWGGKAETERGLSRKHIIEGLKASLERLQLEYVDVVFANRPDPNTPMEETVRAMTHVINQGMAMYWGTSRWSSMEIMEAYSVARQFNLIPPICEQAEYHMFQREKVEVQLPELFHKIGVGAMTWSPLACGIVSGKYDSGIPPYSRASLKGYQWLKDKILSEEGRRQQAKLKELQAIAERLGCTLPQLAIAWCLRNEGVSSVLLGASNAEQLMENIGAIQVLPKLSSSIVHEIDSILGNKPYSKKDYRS
Chain of Alpha-2C adrenergic receptor (Homo sapiens) (P18825 whole entry, looked up): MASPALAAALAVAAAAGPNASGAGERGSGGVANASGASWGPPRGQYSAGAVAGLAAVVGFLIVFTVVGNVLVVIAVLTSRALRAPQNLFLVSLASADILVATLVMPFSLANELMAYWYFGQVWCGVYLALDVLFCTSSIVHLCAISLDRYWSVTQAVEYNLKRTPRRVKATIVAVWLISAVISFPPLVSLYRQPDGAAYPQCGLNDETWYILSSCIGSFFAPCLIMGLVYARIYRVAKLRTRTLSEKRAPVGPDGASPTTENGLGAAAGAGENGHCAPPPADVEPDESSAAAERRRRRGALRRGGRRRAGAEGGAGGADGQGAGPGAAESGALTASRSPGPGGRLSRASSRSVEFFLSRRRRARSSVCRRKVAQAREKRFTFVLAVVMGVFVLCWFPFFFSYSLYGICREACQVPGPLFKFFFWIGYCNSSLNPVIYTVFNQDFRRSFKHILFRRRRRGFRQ

In the case of `CCC(C)(C(=O)NC1CCCCC1)N(CC1CCCO1)C(=O)c1ccccn1` (centres undefined), in assay [1], the cell count came out at 345. The inhibition (as a rule, the drop in the measured response relative to a control, in per cent) in assay [1] was 3% (inactive); in assay [3] it was -5.3% (inactive); in assay [7] it was 15.2% (inactive); in assay [8] it was 26.8% (inactive). Also, the inhibition of aggregation in assay [2] is 6.3% (inactive). Besides, the nuclei count in assay [2] was found to be 90.8%; in assay [3] it was 104%. In addition, the fluorescence slope in assay [4] is -0.418 (inactive). For the same molecule, the NADPH fluorescence slope in assay [5] is -8.5e-05 (inactive). For the same molecule, in assay [6], the slope was 0.0062 (inactive).
In the case of `O=C(Nn1cnnc1)C1Cc2ccccc2CN1S(=O)(=O)c1ccc(F)cc1` (centres undefined), the cell count in assay [1] came to 326. In addition, the inhibition is -6.7% (inactive) in assay [1], 0.9% (inactive) in assay [3], 14.1% (inactive) in assay [7] and 24.9% (inactive) in assay [8]. Also, in assay [2], the inhibition of aggregation is 7.4% (inactive). In addition, the results for the nuclei count in assay [2] and in assay [3] were 95.2% and 95.6%, respectively. In addition, in assay [4], the fluorescence slope is -0.481 (inactive). Besides, the NADPH fluorescence slope in assay [5] is -2.7e-05 (inactive). In assay [6], the slope was 0.00658 (inactive).
Turning to `Cc1nc(C)c(C(=O)C2=C(O)C(=O)N(CCCn3ccnc3)C2c2ccccc2)s1` (centres undefined), the cell count in assay [1] is 481. For the same molecule, the inhibition is 4% (inactive) in assay [1], 39.5% (inactive) in assay [3], -7.2% (inactive) in assay [7] and -4.54% (inactive) in assay [8]. In assay [2], the inhibition of aggregation is 11.4% (inactive). In addition, the values for the nuclei count in assay [2] and in assay [3] were 89% and 88.2%, respectively. Also, the fluorescence slope in assay [4] was -0.394 (inactive). Besides, the NADPH fluorescence slope in assay [5] is 1.3e-05 (inactive). The slope in assay [6] is 0.00668 (inactive).
In the case of `O=C(O)c1ccc(COc2ccc(Cl)cc2)o1`, the cell count in assay [1] was 262. For the same molecule, the inhibition in assay [1] is -3.3% (inactive); in assay [3], -24% (inactive); in assay [7] it was -14.7% (inactive); in assay [8], -60.9% (inactive). In addition, the inhibition of aggregation in assay [2] was 10.6% (inactive). For the same molecule, the nuclei count was found to be 81% in assay [2] and 88.3% in assay [3]. In assay [4], the fluorescence slope is -0.49 (inactive). Moreover, the NADPH fluorescence slope in assay [5] was -3e-05 (inactive). Besides, the slope in assay [6] is 0.00685 (inactive).
Turning to `O=S(=O)(Cc1ccccc1)N1CCCCCC1`, in assay [1], the cell count worked out at 451. For the same molecule, the inhibition is 5.2% (inactive) in assay [1], -42.3% (inactive) in assay [3], -4.29% (inactive) in assay [7] and 4.76% (inactive) in assay [8]. In addition, the inhibition of aggregation in assay [2] is -1% (inactive). In addition, the nuclei count in assay [2] is 91%; in assay [3], 103%. Moreover, the fluorescence slope in assay [4] is -0.497 (inactive). The NADPH fluorescence slope in assay [5] is -5.8e-05 (inactive). Besides, the slope in assay [6] is 0.00613 (inactive).
With `CCCN(Cc1cc2ccc(C)cc2[nH]c1=O)C(=O)c1cccnc1`, in assay [1], the cell count stood at 779. Also, the inhibition in assay [1] was 2.6% (inactive); in assay [3], -5.8% (inactive); in assay [7], 11.3% (inactive); in assay [8] it was 27.1% (inactive). The inhibition of aggregation in assay [2] is -34.8% (inactive). In addition, the nuclei count is 104% in assay [2] and 109% in assay [3]. The fluorescence slope in assay [4] was -0.46 (inactive). The NADPH fluorescence slope in assay [5] is 1.6e-05 (inactive). The slope in assay [6] is 0.00624 (inactive).
For the molecule `CCS(=O)(=O)c1nc2ccccc2n1Cc1ccccc1Cl`, the cell count in assay [1] is 689. Besides, the inhibition was -1.1% (inactive) in assay [1], -31.4% (inactive) in assay [3], -0.827% (inactive) in assay [7] and 18.9% (inactive) in assay [8]. Also, in assay [2], the inhibition of aggregation was -10.2% (inactive). In addition, the values for the nuclei count in assay [2] and in assay [3] were 115% and 109%, respectively. Moreover, the fluorescence slope in assay [4] was -0.542 (inactive). Moreover, the NADPH fluorescence slope in assay [5] is -5.8e-06 (inactive). In addition, the slope in assay [6] was 0.0072 (inactive).
As to `COC(=O)c1cc(OC)c(OCc2cc(C(=O)OC)oc2C)c(OC)c1`, the cell count in assay [1] amounted to 753. Further, the inhibition in assay [1] is 1.5% (inactive); in assay [3] it was 32.8% (inactive); in assay [7], 17% (inactive); in assay [8] it was 34.7% (inactive). The inhibition of aggregation in assay [2] is -6.3% (inactive). Moreover, the nuclei count in assay [2] was determined as 106%; in assay [3] it was 85.7%. For the same molecule, the fluorescence slope in assay [4] was -0.396 (inactive). Also, the NADPH fluorescence slope in assay [5] is -6.5e-05 (inactive). Moreover, the slope in assay [6] is 0.00675 (inactive).
As for `CCn1c(SCC(=O)Nc2cc(NC(C)=O)ccc2OC)nnc1-c1ccccn1`, the cell count in assay [1] came to 630. The inhibition is 6.5% (inactive) in assay [1], 51.6% (inactive) in assay [3], 10.3% (inactive) in assay [7] and 8.37% (inactive) in assay [8]. Moreover, in assay [2], the inhibition of aggregation is 3.4% (inactive). In addition, the nuclei count in assay [2] is 89.9%; in assay [3] it was 92.7%. In addition, the fluorescence slope in assay [4] was -0.541 (inactive). The NADPH fluorescence slope in assay [5] is 1.5e-05 (inactive). Further, in assay [6], the slope was 0.00559 (inactive).
In the case of `COc1ccccc1NC(=O)c1oc2ccccc2c1NC(=O)c1cc(OC)c(OC)c(OC)c1`, the cell count in assay [1] came out at 582. Further, the inhibition in assay [1] was -7.6% (inactive); in assay [3] it was 25.8% (inactive); in assay [7] it was 36% (inactive); in assay [8], 65.9% (active). The inhibition of aggregation in assay [2] was -17.1% (inactive). Moreover, the nuclei count in assay [2] was 85.7%; in assay [3] it was 60.4%. In assay [4], the fluorescence slope was -0.36 (inactive). Also, in assay [5], the NADPH fluorescence slope is -9.5e-06 (inactive). In addition, in assay [6], the slope is 0.00886 (inactive).
In the case of `O=C(O)C1CC=CCC1C(=O)Nc1cccc(C(=O)N2CCCCC2)c1` (centres undefined), in assay [1], the cell count was 419. The inhibition is 6.1% (inactive) in assay [1], -158% (inactive) in assay [3], 0.562% (inactive) in assay [7] and -0.512% (inactive) in assay [8]. For the same molecule, the inhibition of aggregation in assay [2] is -11.9% (inactive). Further, the results for the nuclei count in assay [2] and in assay [3] were 109% and 115%, respectively. The fluorescence slope in assay [4] was -0.427 (inactive). In assay [5], the NADPH fluorescence slope is -4.3e-05 (inactive). Besides, the slope in assay [6] is 0.00595 (inactive).
Turning to `c1ccc2c(c1)nc(NC1CCCCC1)c1nncn12`, the cell count in assay [1] was 446. Also, the inhibition in assay [1] was -0.5% (inactive); in assay [3], -47.5% (inactive); in assay [7], 0.474% (inactive); in assay [8], 32.3% (inactive). In assay [2], the inhibition of aggregation is 11.8% (inactive). The nuclei count in assay [2] worked out at 55.9%; in assay [3], 113%. For the same molecule, the fluorescence slope in assay [4] is -0.595 (inactive). For the same molecule, the NADPH fluorescence slope in assay [5] is -1.7e-05 (inactive). Further, in assay [6], the slope was 0.0061 (inactive).
For `COCCN(CC(=O)NCc1ccccc1)C(=O)CCC(=O)Nc1ccccn1`, the cell count in assay [1] came out at 663. Further, the inhibition was -4.4% (inactive) in assay [1], 38.3% (inactive) in assay [3], 19.1% (inactive) in assay [7] and 19.4% (inactive) in assay [8]. In addition, in assay [2], the inhibition of aggregation is 6.3% (inactive). The nuclei count in assay [2] amounted to 86%; in assay [3], 117%. Besides, the fluorescence slope in assay [4] was -0.506 (inactive). In addition, the NADPH fluorescence slope in assay [5] is -2.7e-05 (inactive). Moreover, the slope in assay [6] was 0.00555 (inactive).
For `CC(C)(C)C(=O)/C=C(\N)c1ccccn1`, the cell count in assay [1] turned out to be 404. Moreover, the inhibition in assay [1] was -5% (inactive); in assay [3] it was -33.9% (inactive); in assay [7] it was -0.411% (inactive); in assay [8], 2.89% (inactive). Besides, the inhibition of aggregation in assay [2] is 15.3% (inactive). Besides, the figures for the nuclei count in assay [2] and in assay [3] were 89.1% and 108%, respectively. Further, the fluorescence slope in assay [4] was -0.466 (inactive). Further, the NADPH fluorescence slope in assay [5] was -5.5e-05 (inactive). The slope in assay [6] is 0.00639 (inactive).
